PubChem BioAssay
Active and inactive are the calls of the source.

Experiment: S. cerevisiae RM11-1a growth modifiers, primary screen, strain RM11-1a, OD600, basal, 24 h (AID 1177);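 also: cultures grown under basal conditions with no added stressor; test concentration not given here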
Details: OD600, 24 h, higher = more signal, called active from +8 up or from −8 down

z-score, inactive:
COCCCNC(=O)[C@]1(CCC(=O)OC(C)(C)C)N=C(c2ccc(OCCCO)cc2)O[C@@H]1c1ccccc1N=[N+]=[N-] 0.149, O=C1O[C@@H](c2ccccc2)[C@@H](c2ccccc2)N2[C@@H](c3ccccc3OCCO)[C@]3(C(=O)Nc4ccc(C#CCCO)cc43)[C@@H](C(=O)O)[C@H]12 -0.282, CN1C(=O)C2C(C1=O)C1C=C(CCCO)C2C(c2ccc(CN3CCCC3)cc2)N1C (stereo not given) 0.626, COC(=O)[C@@]1(Cc2ccc(F)cc2)[C@@H]2C(=CC(=O)[C@H]2CC(=O)C(=O)N(C)C)CN1C(=O)c1ccccc1 1.38, [N-]=[N+]=NCc1ccccc1C[C@]1(C(=O)NCc2ccccc2)N=C(c2ccc(OCCCO)cc2)O[C@H]1c1ccccc1N=[N+]=[N-] -0.204, C=C(COC)/C(=C/C[C@H](OC(=O)c1ccncc1)c1ccc(CO)o1)c1cc(C(=O)OC)ccc1OC -0.328, CS(=O)(=O)CCOC(=O)C1=CC(CCCO)=CC(c2cccs2)N(Cc2cccc(OC(F)(F)F)c2)C=C1C(=O)OCCS(C)(=O)=O (stereo not given) 0.0788, CCCNC(=O)[C@@H]1c2ccccc2C(=O)N(Cc2ccccc2Cl)[C@H]1c1ccc(CO)cc1 0.251, CCc1cccc(NC(=O)O[C@H]2[C@H](OC(=O)Nc3ccc4c(c3)OCO4)[C@@H](OC(=O)Nc3ccc4c(c3)OCO4)[C@@H](OC)O[C@@H]2CO)c1 1.88, COC(=O)[C@@]1(Cc2ccc(OC)cc2)[C@H]2c3cc(C(=O)N4CCCC4)n(Cc4cc(F)c(F)c(F)c4)c3C[C@H]2CN1C(=O)c1ccccc1 0.0628, CN(C)C(=O)[C@@]1(Cc2ccccc2)N=C(c2ccc(OCCCO)cc2)O[C@H]1c1ccccc1CN=[N+]=[N-] -0.112, COc1ccc([Si](C)(C)[C@@H]2[C@@H](CCO)O[C@]3(C(=O)N(Cc4ccc(NC(C)=O)cc4)c4ccccc43)[C@H]2C)cc1 3.91, O=C1O[C@@H](c2ccccc2)[C@@H](c2ccccc2)N2[C@@H](c3ccc(O)cc3)[C@]3(C(=O)Nc4ccccc43)[C@@H](C(=O)O)[C@H]12 -0.472, O=C1c2ccccc2[C@@]2(Cc3ccccc3N(C3CC3)C2=O)[C@H](c2ccc(CO)cc2)N1Cc1ccccc1C(F)(F)F -0.887, O[C@@H](Cc1ccccc1)[C@H]1C2C=CCCC(c3ccccc3)=C2CN1Cc1cccc(Cl)c1 (stereo not given in full) -0.53
